Consider three molecules from PubChem BioAssay (EPA / NIEHS).

Active and inactive are the calls of the source. The calls were made as follows: active = hit-call score of the fitted dose curve at least 0.9, where 1 is the maximum; inactive = score below 0.9.

Read-out in assay [1]: TIMP metallopeptidase inhibitor 1 (TIMP1), TIMP1 (gene 7076)
In words: BSK_hDFCGF_TIMP1: BioMAP Diversity Plus: hDFCGF Assay for TIMP metallopeptidase inhibitor 1 (TIMP1) Biomarker Activity (AID 2283062). The following applies: primary human foreskin fibroblasts; actives raise or lower the signal. In short, it runs like this:
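Fibroblasts from human foreskin are treated with test chemical and harvested at 24 h. TIMP-1 is quantified by ELISA, and gain or loss of signal is scored against DMSO.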

Read-out in assay [2]: Monokine induced gamma interferon (MIG), CXCL9 (gene 4283)
Description: BSK_hDFCGF_MIG: BioMAP Diversity Plus: hDFCGF Assay for Monokine induced gamma interferon (MIG) Biomarker Activity (AID 2283063). The conditions noted are these: primary human foreskin fibroblasts; actives raise or lower the signal. In short, it runs like this:
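MIG signal, determined by ELISA, reflects 24 h chemical exposure of human skin primary fibroblasts. DMSO serves as negative control and baseline.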

Read-out in assay [3]: Matrix Metallopeptidase 1 (MMP1), MMP1 (gene 4312)
In words: BSK_hDFCGF_MMP1: BioMAP Diversity Plus: hDFCGF Assay for Matrix Metallopeptidase 1 (MMP1) Biomarker Activity (AID 2283064). The conditions noted are these: primary human foreskin fibroblasts; actives raise or lower the signal. In short, it runs like this:
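ELISA read-out of MMP1 from human foreskin fibroblasts (primary skin cells), 24 h post-dose. Gain or loss of signal was fitted bidirectionally versus DMSO negative control; cytotoxicity was checked by SRB in parallel cultures.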

Read-out in assay [4]: Vascular cell adhesion molecule 1 (VCAM1), VCAM1 (gene 7412)
In words: BSK_hDFCGF_VCAM1: BioMAP Diversity Plus: hDFCGF Assay for Vascular cell adhesion molecule 1 (VCAM1) Biomarker Activity (AID 2283065).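 As to AC50: VCAM-1 protein level quantified by ELISA after 24 h chemical exposure.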 The following applies: primary human foreskin fibroblasts; actives raise or lower the signal. In short, it runs like this: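 Cells are dosed, cultured for 24 h, then VCAM-1 is quantified by ELISA; signal increases and decreases are both fitted relative to DMSO.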

Read-out in assay [5]: Plasminogen activator inhibitor-1 (PAI1), SERPINE1 (gene 5054)
Description: BSK_hDFCGF_PAI1: BioMAP Diversity Plus: hDFCGF Assay for Plasminogen activator inhibitor-1 (PAI1) Biomarker Activity (AID 2283066). The conditions noted are these: primary human foreskin fibroblasts; actives raise or lower the signal. The procedure, abridged:
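ELISA readout of PAI-1 from primary human skin fibroblast cultures, 24 h after compound addition. Gain or loss of signal was fitted bidirectionally against DMSO baseline.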

Read-out in assay [6]: Intercellular Adhesion Molecule 1 (ICAM1), ICAM1 (gene 3383)
In words: BSK_KF3CT_ICAM1: BioMAP Diversity Plus: KF3CT Assay for Intercellular Adhesion Molecule 1 (ICAM1) Biomarker Activity (AID 2283067). The following applies: primary human keratinocytes with fibroblasts; actives raise or lower the signal. In short, it runs like this: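 Dose the keratinocyte/fibroblast co-culture, wait 24 h, measure ICAM-1 by ELISA, then fit increases or decreases against DMSO. Cytotoxicity is checked in parallel cultures by SRB total-protein staining.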

Read-out in assay [7]: Interferon-gamma inducible Protein 10 (IP10), CXCL10 (gene 3627)
In words: BSK_KF3CT_IP10: BioMAP Diversity Plus: KF3CT Assay for Interferon-gamma inducible Protein 10 (IP10) Biomarker Activity (AID 2283068). The following applies: primary human keratinocytes with fibroblasts; actives raise or lower the signal. The procedure, abridged: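 Signal is secreted/surface IP-10 by ELISA in a human primary skin co-culture of keratinocytes and foreskin fibroblasts, taken 24 h post-dosing; DMSO served as negative control.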

Read-out in assay [8]: Interleukin-1 alpha (IL1a), IL1A (gene 3552)
Description: BSK_KF3CT_IL1a: BioMAP Diversity Plus: KF3CT Assay for Interleukin-1 alpha (IL1a) Biomarker Activity (AID 2283070). The following applies: primary human keratinocytes with fibroblasts; actives raise or lower the signal. The procedure, abridged: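 Primary skin co-culture (keratinocytes, foreskin fibroblasts), 24 h exposure; ELISA for IL-1a; bidirectional curve fit vs DMSO.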

Read-out in assay [9]: TIMP metallopeptidase inhibitor 2 (TIMP2), TIMP2 (gene 7077)
Description: BSK_KF3CT_TIMP2: BioMAP Diversity Plus: KF3CT Assay for TIMP metallopeptidase inhibitor 2 (TIMP2) Biomarker Activity (AID 2283071). The conditions noted are these: primary human keratinocytes with fibroblasts; actives raise or lower the signal. The procedure, abridged:
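ELISA readout of TIMP-2 in keratinocyte plus foreskin fibroblast co-cultures (human skin primary cells), 24 h post-dose. Gain or loss of signal fitted relative to DMSO.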

Read-out in assay [10]: Transforming growth factor beta 1 (TGFb1), TGFB1 (gene 7040)
Description: BSK_KF3CT_TGFb1: BioMAP Diversity Plus: KF3CT Assay for Transforming growth factor beta 1 (TGFb1) Biomarker Activity (AID 2283072). The conditions noted are these: primary human keratinocytes with fibroblasts; actives raise or lower the signal. In short, it runs like this: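 Read-out: ELISA for TGF-b1 in keratinocyte/foreskin fibroblast human skin co-culture, 24 h after dosing; bidirectional curve fit vs DMSO baseline; gain or loss of signal scored.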

Read-out in assay [11]: C-C motif chemokine 2 (Homo sapiens) (UniProt P13500)
Description: BSK_KF3CT_MCP1: BioMAP Diversity Plus: KF3CT Assay for Monocyte Chemoattractant Protein 1 (MCP1/CCL2) Biomarker Activity (AID 2283073). The conditions noted are these: primary human keratinocytes with fibroblasts; actives raise or lower the signal. In short, it runs like this: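 Keratinocytes and foreskin fibroblasts were co-cultured, dosed with chemical, and sampled 24 h later. MCP-1 was quantified by ELISA, and the endpoint was analyzed with bidirectional fitting using DMSO as negative control.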

Read-out in assay [12]: Matrix Metallopeptidase 9 (MMP9), MMP9 (gene 4318)
Description: BSK_KF3CT_MMP9: BioMAP Diversity Plus: KF3CT Assay for Matrix Metallopeptidase 9 (MMP9) Biomarker Activity (AID 2283074). The conditions noted are these: primary human keratinocytes with fibroblasts; actives raise or lower the signal. The procedure, abridged:
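ELISA read-out of MMP-9 at 24 h post-dosing in a co-culture of human skin keratinocytes and foreskin fibroblasts. Gain or loss of signal was fitted in both directions against DMSO.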

Read-out in assay [13]: urokinase plasminogen activator (uPA), PLAU (gene 5328)
Description: BSK_KF3CT_uPA: BioMAP Diversity Plus: KF3CT Assay for urokinase plasminogen activator (uPA) Biomarker Activity (AID 2283075). The following applies: primary human keratinocytes with fibroblasts; actives raise or lower the signal. In short, it runs like this: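 Skin co-culture (keratinocytes + foreskin fibroblasts), human primary; 24 h post-dose; uPA by ELISA; gain/loss fit vs DMSO baseline.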

Read-out in assay [14]: E-selectin (Homo sapiens) (UniProt P16581)
In words: BSK_LPS_Eselectin: BioMAP Diversity Plus: LPS Assay for Eselectin Biomarker Activity (AID 2283077). The following applies: primary human HUVEC with PBMC; actives raise or lower the signal. In short, it runs like this: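 Signal of E-selectin, detected by ELISA, served as the endpoint; cells were umbilical vein endothelium with PBMC, read 24 h after treatment. DMSO defined baseline, and both increases and decreases were fitted.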

Read-out in assay [15]: Interleukin-8 (IL8), CXCL8 (gene 3576)
Description: BSK_LPS_IL8: BioMAP Diversity Plus: LPS Assay for Interleukin-8 (IL8) Biomarker Activity (AID 2283078). The following applies: primary human HUVEC with PBMC; actives raise or lower the signal. The procedure, abridged: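 Endothelial cells and PBMC from human donors are co-cultured, treated with chemicals and LPS, then assayed for IL-8 by ELISA after 24 h. Parallel SRB staining (0.1% SRB after 10% TCA fixation, 560 nm) flags cytotoxicity.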

A short description of assay [16]: BSK_LPS_SRB: Viability Assessment in the BioMAP Diversity Plus: LPS Assay (AID 2283079).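 Also: total protein by sulforhodamine B absorbance as a cytotoxicity measure; measured one day after compound addition.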 The following applies: primary human HUVEC with PBMC. In short, it runs like this: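 Overt cytotoxicity was gauged by sulforhodamine B total-protein staining in a primary human vascular endothelial and mononuclear cell co-culture 24 h post-dosing. Activity was fitted in both directions relative to DMSO.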

Read-out in assay [17]: Interleukin-1 alpha (IL1a), IL1A (gene 3552)
Description: BSK_LPS_IL1a: BioMAP Diversity Plus: LPS Assay for Interleukin-1 alpha (IL1a) Biomarker Activity (AID 2283080). The following applies: primary human HUVEC with PBMC; actives raise or lower the signal. The procedure, abridged:
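Measured: IL-1 alpha via ELISA at 24 h in LPS-activated human umbilical vein endothelium–PBMC co-culture. Baseline: DMSO, bidirectional fitting.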

Read-out in assay [18]: Monocyte Chemoattractant Protein-1 (MCP1), CCL2 (gene 6347)
In words: BSK_LPS_MCP1: BioMAP Diversity Plus: LPS Assay for Monocyte Chemoattractant Protein-1 (MCP1) Biomarker Activity (AID 2283081).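 As to AC50: secreted MCP-1 protein quantified by ELISA in culture supernatant.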 The following applies: primary human HUVEC with PBMC; actives raise or lower the signal. The procedure, abridged: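 LPS-stimulated HUVEC/PBMC co-culture; chemical, 24 h; MCP-1 by ELISA; bidirectional fit vs DMSO; cytotoxicity via SRB (0.1% stain, 10% TCA fix, 560 nm) in parallel wells.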

Assay [19] in a line: BSK_KF3CT_SRB: Viability Assessment in the BioMAP Diversity Plus: KF3CT Assay (AID 2283069). The following applies: primary human keratinocytes with fibroblasts. In short, it runs like this:
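SRB read-out at 560 nm (0.1% stain, TCA-fixed cells) gauges overt cytotoxicity in a human skin keratinocyte–fibroblast co-culture 24 h post-dosing. Signal change was fitted bidirectionally relative to DMSO control.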

Read-out in the next assay: CD40, CD40 (gene 958)
In words: BSK_LPS_CD40: BioMAP Diversity Plus: LPS Assay for CD40 Biomarker Activity (AID 2283076). The conditions noted are these: primary human HUVEC with PBMC; actives raise or lower the signal. The procedure, abridged:
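CD40 signal, measured by ELISA, is fitted in both directions relative to DMSO vehicle. The system is an LPS-driven human vascular primary co-culture of endothelial cells and PBMC, sampled 24 h after compound addition.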

Sequence of E-selectin (Homo sapiens) (P16581 whole entry, looked up): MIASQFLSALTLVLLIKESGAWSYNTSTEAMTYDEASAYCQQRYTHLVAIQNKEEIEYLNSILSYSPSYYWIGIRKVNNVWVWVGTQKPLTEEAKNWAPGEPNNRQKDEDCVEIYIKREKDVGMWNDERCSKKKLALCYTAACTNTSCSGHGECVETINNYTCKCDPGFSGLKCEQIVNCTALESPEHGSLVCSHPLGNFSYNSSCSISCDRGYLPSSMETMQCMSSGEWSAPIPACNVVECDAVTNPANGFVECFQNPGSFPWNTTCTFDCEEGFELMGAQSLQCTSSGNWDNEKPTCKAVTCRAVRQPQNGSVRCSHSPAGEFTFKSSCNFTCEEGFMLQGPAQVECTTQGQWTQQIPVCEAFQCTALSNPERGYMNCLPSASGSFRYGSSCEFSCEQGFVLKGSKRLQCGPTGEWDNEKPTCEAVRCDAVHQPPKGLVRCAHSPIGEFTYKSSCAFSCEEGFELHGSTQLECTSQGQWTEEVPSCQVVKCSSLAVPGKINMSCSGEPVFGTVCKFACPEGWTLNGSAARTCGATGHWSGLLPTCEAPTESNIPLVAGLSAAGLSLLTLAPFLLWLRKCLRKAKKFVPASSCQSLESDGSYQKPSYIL

Take `CCSC(=O)N(CC)C1CCCCC1`: the outcome in [1], in [2], in assay [3], in assay [4], in assay [5] and in assay [6] was inactive. The outcome in assay [7], in assay [8], in assay [9], in assay [10], in [11] and in assay [12] was inactive. The result in [13], in assay [14], in assay [15], in [16] and in [17] was inactive.

In general, AC50 refers to the concentration giving half of the maximal activity seen. For `CCOC(=O)C(O)(c1ccc(Cl)cc1)c1ccc(Cl)cc1`, the outcome in [1], in assay [3], in assay [6], in assay [7], in [8] and in assay [9] was inactive. The result in [10], in assay [11], in [12] and in assay [13] was inactive. Besides, the concentration at half-maximal activity (AC50) is 14.3 µM (active) in assay [2]; 26.9 µM (active) in [4]; 13.2 µM (active) in [5]; 31.5 µM (active) in [14]; 35.2 µM (active) in [15]; 34.2 µM (active) in assay [16]. The AC50 is 30.3 µM (active) in [17] and 39.1 µM (active) in assay [18].

Regarding `Cc1ccccc1CO[C@@H]1C[C@@]2(C(C)C)CC[C@]1(C)O2`, the outcome in [1], in assay [2], in assay [3], in assay [4], in assay [5] and in assay [6] was inactive. The outcome in assay [7], in [19], in assay [8], in assay [9], in [10] and in assay [11] was inactive. Further, the outcome in assay [12] was “inactive”; in assay [13], “inactive”; in the assay with CD40, CD40 (gene 958) it was “inactive”; in [14] it was “inactive”; in [15], “inactive”; in assay [16], “inactive”. Also, the result in assay [17] and in [18] was inactive.
